PubChem BioAssay AID1345085 (National Center for Advancing Translational Sciences (NCATS), 2018)
Results filed as inconclusive are left out. Calls of active or inactive are those of the source. Calls come from the whole dose curve; as a rule, active = well fitted cell-killing curve with a large enough effect; inconclusive = small, poorly fitted or top-dose-only effect, or effect the other way; inactive = no such curve, though single readings can be large or run the other way.

system: Tov-21-G; test: Confirmatory qHTS for gynecologic anti-cancer compounds from libraries of approved drugs and bioactive compounds; conditions: gynecologic cancer cell panel viability, ATPlite luminescence, 48 h; series mostly up to 57.7 µM; activity change, negative = viability loss: at the top concentration; note: nearly all actives have a fitted effect of over 55% in size
Procedure, shortened: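 Cells (1,000/well) plated 16 h, then exposed 48 h at 37 °C to 11 concentrations (1:3) from 57.5 uM to 0.977 nM. Viability by ATPlite luminescence after 15 min; IC50 derived, with HEK 293T used for selectivity index.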
% is set by controls: 0 for no effect and ±100 for the full control effect; potency is the fitted concentration of half-maximal effect.

Compound | Potency | activity change, negative = viability loss
CCc1nc(C(N)=O)c(Nc2ccc(N3CCC(N4CCN(C)CC4)CC3)c(OC)c2)nc1NC1CCOCC1 | 2.67 µM (active) | –
CCOc1cc2ncc(C#N)c(Nc3ccc(F)c(Cl)c3)c2cc1NC(=O)/C=C/CN(C)C | 2.17 µM (active) | –
CC[C@@]1(O)C(=O)OCc2c1cc1n(c2=O)Cc2cc3c(CN(C)C)c(O)ccc3nc2-1 | 5.44 µM (active) | –
COc1cccc2c1C(=O)c1c(O)c3c(c(O)c1C2=O)C[C@@](O)(C(=O)CO)C[C@@H]3O[C@H]1C[C@H](N)[C@H](O[C@@H]2CCCCO2)[C@H](C)O1 | 8.63 µM (active) | –
O=C1c2c(O)ccc(O)c2C(=O)c2c(NCCNCCO)ccc(NCCNCCO)c21 | 4.32 µM (active) | –
CC(Oc1cc(-n2cnc3ccc(CN4CCN(C)CC4)cc32)sc1C(N)=O)c1ccccc1C(F)(F)F (stereo not given) | 27.3 µM (active) | –
CNC(=O)c1ccccc1Nc1nc(Nc2ccc(N3CCOCC3)cc2OC)ncc1Cl | 3.85 µM (active) | –
O=c1cc(CN2CCOCC2)occ1OCCCCCSc1ccnc2cc(C(F)(F)F)ccc12 | – | -17.4% (inactive)
CN[C@@H](C)C(=O)N[C@H]1CN(C(=O)CC(C)C)CC[C@H]2CC[C@@H](C(=O)NC(c3ccccc3)c3ccccc3)N2C1=O | 21.7 µM (active) | –
CCN(CC)CCOc1ccc(/C(=C(\Cl)c2ccccc2)c2ccccc2)cc1 | 126 µM (active) | –
CNC1CCC(N(Cc2cccc(-c3ccncc3)c2)C(=O)c2sc3ccccc3c2Cl)CC1 (stereo not given) | 19.3 µM (active) | –
CN1CCN(Cc2ccc(NC(=O)Nc3ccc(Oc4cc(NC(=O)C5CC5)ncn4)cc3)cc2C(F)(F)F)CC1 | 0.432 µM (active) | –
O=C(NOC[C@H](O)CO)c1ccc(F)c(F)c1Nc1ccc(I)cc1F | 1.72 µM (active) | –
CN(NC(=O)CC(=O)NN(C)C(=S)c1ccccc1)C(=S)c1ccccc1 | 0.153 µM (active) | –
CC(C)C[C@H](NC(=O)[C@@H](NC(=O)c1cccc(-c2ccccc2)n1)[C@@H](C)O)B(O)O | 1.72 µM (active) | –
CC(C)C[C@H](NC(=O)[C@H](Cc1ccccc1)NC(=O)c1cnccn1)B(O)O | 0.0968 µM (active) | –
CN(C)C1CCN(C(=O)c2ccc(NC(=O)Nc3nc(N4CCOCC4)nc(N4CCOCC4)n3)cc2)CC1 | 0.172 µM (active) | –
CCc1c2c(nc3ccc(O)cc13)-c1cc3c(c(=O)n1C2)COC(=O)[C@]3(O)CC | 1.09 µM (active) | –
CN1CCN(CCOc2cc(OC3CCOCC3)c3c(Nc4c(Cl)ccc5c4OCO5)ncnc3c2)CC1 | 0.243 µM (active) | –
Cc1cc(SCc2sc(-c3ccc(C(F)(F)F)cc3)nc2C)ccc1OCC(=O)O | – | 1.34% (inactive)
